D3 ag = D3 dopamine receptor (human) agonism | P35462 | max activation, % | 410,000 compounds, 0.58% hits | D3R DiscoveRx beta-arrestin cells, luminescence, 90 min; in the data active = max activation above about 30%
Target sequence (P35462 whole entry, looked up): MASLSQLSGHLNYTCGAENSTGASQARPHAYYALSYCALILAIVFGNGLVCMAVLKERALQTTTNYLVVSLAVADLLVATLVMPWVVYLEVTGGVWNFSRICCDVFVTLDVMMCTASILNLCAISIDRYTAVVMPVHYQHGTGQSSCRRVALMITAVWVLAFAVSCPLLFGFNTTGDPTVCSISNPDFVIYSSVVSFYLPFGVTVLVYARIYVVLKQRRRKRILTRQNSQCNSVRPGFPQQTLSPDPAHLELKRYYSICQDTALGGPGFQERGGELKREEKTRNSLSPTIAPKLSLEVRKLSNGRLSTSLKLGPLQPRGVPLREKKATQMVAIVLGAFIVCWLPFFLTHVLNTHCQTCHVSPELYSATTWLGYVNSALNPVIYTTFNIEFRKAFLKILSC
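Cells at 1500/well, incubated overnight, then treated with pinned compounds (dopamine as control) for 90 min at 37 degrees C. DiscoveRx reagent added for 30 - 60 minutes at room temperature; luminescence read.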
D3 antag = D3 dopamine receptor (human) antagonism; D3R cells, DiscoveRx beta-arrestin luminescence, antagonist mode; active compounds read low; max response, negative = inhibition, %; 360,000 compounds, 2.5% hits; AID 652054; in the data active = max response below about -50%; inconclusive = no clear call, values can overlap the other calls
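Cells expressing the human receptor were seeded at 1500 cells/well, incubated overnight at 37 degrees C in 5% CO2, then exposed to library compounds with dopamine controls for 90 minutes at 37 degrees C before luminescent detection.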
SW480 rerep = induces DNA re-replication in SW480 colon adenocarcinoma cells; SW480 DNA re-replication, Hoechst DNA content imaging, 48 h; Potency, µM (highest dose often 46.1 µM), actives largely listed as activators; 340,000 compounds, 1.8% hits; AID 624297; also: nearly all actives have a fitted effect of over 55% in size
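First, 250 cells per well were seeded. Next, compound or vehicle (23 nL) was pinned in, plates sat 48 hr at 37 C. Finally Hoechst was added for 40 min before fluorescence scanning.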
KB-3-1 cytotox = kills parental KB-3-1 adenocarcinoma cells | KB-3-1 viability, CellTiter-Glo ATP luminescence, 72 h | 400,000 compounds, 1.4% hits | AID 1347075 | Potency, µM (series often up to 46.1 µM), actives largely listed as cytotoxic; also: nearly all actives have a fitted effect of over 60% in size
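Cytotoxicity measured as CellTiter-Glo luminescence after 72 h at 37 C. Compound titrations were pinned onto drug-naive KB-3-1 parental adenocarcinoma cells grown in DMEM with 10% FBS, and normalized data fitted to concentration-response curves.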
MCF10A rerep = inducers of DNA re-replication in MCF 10A breast cells. AID 624296. 350,000 compounds, 2.9% hits. Potency, µM (top dose mostly 46.1 µM), actives largely listed as activators. MCF 10A DNA re-replication, Hoechst nuclear intensity, 48 h; also: nearly all actives have a fitted effect of over 50% in size
KB-V1 MDR tox = KB-V1 MDR subline cytotoxicity; KB-V1 MDR cells viability, CellTiter-Glo, 72 h; Potency, µM (doses to about 46.1 µM), most hits filed as cytotoxic; 400,000 compounds, 3.4% hits; also: nearly all actives have a fitted effect of over 60% in size
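Luminescent ATP read-out (CellTiter-Glo, 10 min) measures survival of drug-selected KB-V1 MDR cells after 72 h, 37 degrees C compound exposure. Medium: phenol-red-free DMEM, 10% FBS. Values from fitted concentration-response curves.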
Each line names hits and unclear results; the compound was inactive in the other large screens; ! = a repeat was not active. In the library only some 8.9% were active in any assay of this set; here they are far more common. Unless noted, calls follow the shape of the dose curve; as a rule, active = well fitted curve in the direction sought with a large enough effect; inconclusive = small, poorly fitted or top-dose-only effect, or another doubt; inactive = no such curve, though single readings can be large; an effect the other way counts as inactive or inconclusive.

Cc1cc(Cl)c(OCCOCCN2CCCC(C)C2)c(Br)c1 (stereo unspecified)	D3 antag inconclusive, SW480 rerep inconclusive, MCF10A rerep inconclusive, KB-V1 MDR tox inconclusive
O=C(NCc1cccnc1)/C(=C/c1ccc(-c2cccc(C(F)(F)F)c2)o1)NC(=O)c1ccccc1	MCF10A rerep inconclusive, KB-V1 MDR tox 16µM
CC(C)COC(=O)NCCOC(=O)Nc1cccc(Cl)c1	MCF10A rerep inconclusive
CC1(C)CC(=O)C2=C(C1)OC(N)=C(C#N)C2C#Cc1ccccc1 (stereo unspecified)	SW480 rerep inconclusive, MCF10A rerep 8.91µM
C[C@@H](CN1C2=NC[C@H](Cc3ccc(O)cc3)N2C[C@H]1Cc1ccc(O)cc1)NC(=O)CCC1CCCCC1	none
COc1ccc(/C=N/Nc2cc(C)nc(N3CCOCC3)n2)cc1	D3 ag 32, SW480 rerep inconclusive
CCOC(=O)c1sc(NC(=O)CSc2nc(C)cc(C)n2)c(C#N)c1C	MCF10A rerep inconclusive, KB-V1 MDR tox 8.2µM
COc1cccc(C(=O)NNc2c3ccccc3nc3ccccc23)c1	KB-V1 MDR tox inconclusive
C=CC[n+]1c(-c2ccc(C)cc2)csc1Nc1ccc(NC(C)=O)cc1	KB-3-1 cytotox inconclusive, MCF10A rerep inconclusive, KB-V1 MDR tox inconclusive
Cc1ccc2nc(-c3ccc(NC(=O)C4CCCO4)cc3)[nH]c2c1 (stereo unspecified)	KB-V1 MDR tox 9.2µM
Cc1cccc(N(Cc2cc3ccccc3[nH]c2=O)C(=O)c2cccc(Cl)c2)c1	none (no result: D3 antag, SW480 rerep, MCF10A rerep)
O=C(CSc1ccc(Cl)cc1)Nc1ccc(-c2nc3ccccc3[nH]2)cc1	D3 antag inconclusive, SW480 rerep inconclusive, MCF10A rerep 21µM
CSC1=NC(C)(C)C=C(/C=C/c2ccc(Cl)cc2)N1	SW480 rerep 0.651µM, MCF10A rerep 16.4µM, KB-V1 MDR tox inconclusive
Cc1ccc(NC(=O)c2cc(S(=O)(=O)NCCC3=CCCCC3)ccc2F)cc1F	SW480 rerep inconclusive, KB-3-1 cytotox 10µM!, MCF10A rerep inconclusive, KB-V1 MDR tox 10µM!
CC(=O)N1CCN(c2ccc(NCc3ccc(-c4ccc(Br)cc4)o3)cc2)CC1	SW480 rerep 13µM, KB-3-1 cytotox 9.2µM, MCF10A rerep 23µM (no result: D3 ag, D3 antag)
Nc1c(C(=O)N/N=C/c2ccccc2Cl)oc2nc(-c3ccccc3)cc(-c3ccco3)c12	SW480 rerep 18.4µM, KB-3-1 cytotox inconclusive, MCF10A rerep 8.2µM
Cc1cccc(CN2CCN(CC(=O)NCc3ccc(Cl)cc3)C2=O)c1	none (no result: D3 antag, SW480 rerep, MCF10A rerep)
Cc1ccc(NC(=O)c2cc(S(=O)(=O)N3CCCc4ccccc43)ccc2F)cc1F	KB-3-1 cytotox 26µM (no result: D3 antag, SW480 rerep, MCF10A rerep)
CC(/C=N/NC(=O)c1cc(-c2ccc(C)o2)[nH]n1)=C\c1ccccc1	SW480 rerep 18µM, MCF10A rerep 23µM
COc1ccc(NC(=O)N(C)C[C@@H]2OCc3cnnn3CCCC(=O)N([C@@H](C)CO)C[C@H]2C)c(OC)c1	none (no result: SW480 rerep, MCF10A rerep)
COc1ccc(S(=O)(=O)c2c(SC)nn(Cc3ccccc3C)c2NC(C)=O)cc1	none (no result: D3 antag, SW480 rerep, MCF10A rerep)
O=C(NNC(=S)NC1CCCCC1)c1cccs1	KB-V1 MDR tox 23µM
CC1CCCN(CCCCOc2cccc(Br)c2)C1 (stereo unspecified)	D3 antag -83, KB-V1 MDR tox inconclusive
COc1nc(Nc2ccccc2)nc(OC)n1	SW480 rerep inconclusive, KB-3-1 cytotox inconclusive, MCF10A rerep inconclusive, KB-V1 MDR tox 8.2µM
Cn1c(-c2sc3ccccc3c2Cl)n[nH]c1=S	D3 antag -75.7, KB-3-1 cytotox 20.6µM, KB-V1 MDR tox 16.4µM
COc1ccc(C(=O)N/C(=C\c2cn(S(=O)(=O)N(C)C)c3ccccc23)C(=O)N2CCCC2)cc1	none (no result: SW480 rerep, MCF10A rerep)
Cc1ccc(C(=O)N/C(=C\c2ccco2)C(=O)NCc2cccnc2)cc1	none
c1ccc2sc(Sc3ncnc4sccc34)nc2c1	SW480 rerep inconclusive, MCF10A rerep 21µM
CC[C@@H]1CC=C[C@H]2[C@H]1C(=O)N(Cc1ccccc1)[C@H]2c1ccoc1	D3 antag inconclusive, KB-3-1 cytotox 15µM, MCF10A rerep 8.2µM, KB-V1 MDR tox inconclusive
COc1ccc(-c2noc(Cn3c(=O)c4ccccc4n(CC(=O)Nc4cccc(OC)c4)c3=O)n2)cc1	none (no result: D3 antag, SW480 rerep, MCF10A rerep)
Cc1ccc(S(=O)(=O)CCC(=O)Nc2nnc(-c3ccc(F)cc3)o2)cc1	SW480 rerep inconclusive, MCF10A rerep inconclusive
